A selection: hits, their analogues and other compounds. The true share with any hit is near 2.4%.
Prx2 Sm inh: Schistosoma mansoni Prx2 inhibition; S. mansoni Prx2 activity coupled to TGR/GSH (TGR is thioredoxin glutathione reductase), NADPH fluorescence loss, qHTS; hit rate 0.07% among 65,000; Potency, µM
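Enzyme mix: 100 uM NADPH, 25 nM TGR, 700 uM GSH, 50 nM Prx2 in 100 mM phosphate pH 7.4, 10 mM EDTA, 0.01% Tween-20. 15 min RT with compound; NADPH/GSH added, H2O2 starts reaction; NADPH fluorescence read 8 min.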
Anthrax LT inh: blocks cellular internalization of anthrax lethal toxin; Cells, anthrax lethal toxin internalization, FRET ratio (460/530); hit rate 0.67% among 70,000; Potency, µM (top dose mostly 40 µM), inactives show at the top dose activity change, negative = inhibition, hits mostly inhibitors; AID 912; further: on the % scale 0 is the no-effect control and ±100 the full control effect; nearly all actives have a fitted effect of over 50% in size
AmpC inh no det: AmpC beta-lactamase inhibition, detergent-free assay. hit rate 1.8% among 71,000. AID 585. P00811. AmpC nitrocefin hydrolysis, absorbance 480 nm, no detergent. Potency, µM (doses to about 28.7 µM), without a hit: at the highest dose activity change, negative = inhibition; further: % of control where 0% means no effect
Target sequence (P00811 whole entry, looked up): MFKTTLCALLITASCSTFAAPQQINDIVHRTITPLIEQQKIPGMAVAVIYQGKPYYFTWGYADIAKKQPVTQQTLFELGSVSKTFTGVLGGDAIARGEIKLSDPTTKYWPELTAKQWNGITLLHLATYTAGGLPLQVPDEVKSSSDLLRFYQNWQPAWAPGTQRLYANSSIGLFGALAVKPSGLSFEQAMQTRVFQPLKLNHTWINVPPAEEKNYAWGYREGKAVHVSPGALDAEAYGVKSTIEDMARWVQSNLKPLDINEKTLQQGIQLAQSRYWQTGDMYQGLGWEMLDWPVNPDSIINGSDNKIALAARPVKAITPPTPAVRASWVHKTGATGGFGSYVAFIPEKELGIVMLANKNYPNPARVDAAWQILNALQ
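AmpC in 20 mM phosphate buffer pH 7.0 was preincubated 15 min at room temperature with compounds. Nitrocefin (800 uM stock) was then added and hydrolysis followed at 480 nm every 20 s for 4 min.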
AmpC inh det: AmpC beta-lactamase inhibition, detergent assay | hit rate 0.09% among 71,000 | P00811 | Potency, µM (top dose mostly 28.7 µM), without a hit: at the highest dose activity change, negative = inhibition | AID 584 | purified AmpC, nitrocefin hydrolysis with detergent; active means well fitted curve in the direction sought with a large enough effect; inconclusive means small, poorly fitted or top-dose-only effect; further: on the % scale 0 is the no-effect control and ±100 the full control effect
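E. coli AmpC (5.3 nM) in 20 mM phosphate pH 7.0 with 0.01% Triton X-100, preincubated 15 min RT with compound; nitrocefin (2 uL of 800 uM stock) hydrolysis followed by 480 nm absorbance every 20 s over 4 min.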
The depositor's hits bear a star; [ ] = dose if it differs, or a comment. Unless noted, the call rests on the fitted dose curve. Potency means the concentration at half of the fitted maximal effect.

What do the screens show for `CC1(C)[C@@H](O)CC[C@@]2(C)[C@H]1CC[C@]1(C)[C@H]2C(=O)C=C2[C@@H]3C[C@@](C)(C(=O)O)CC[C@]3(C)CC[C@@]21C`?
Prx2 Sm inh: >57; Anthrax LT inh: inconclusive; AmpC inh no det: -5%; AmpC inh det: -5%

How did COc1ccc(N2CSC3=C(C#N)C(c4ccc(OC)c(OC)c4)CC(=O)N3C2)c(OC)c1 (centres undefined) do in these assays?
Anthrax LT inh: 5%; AmpC inh no det: 48%; AmpC inh det: 3%

What do the screens show for `CCN1CCN(Cc2ccc(NC(=O)Nc3ccccc3Cl)cc2)CC1`?
Prx2 Sm inh: >57; Anthrax LT inh: -18%; AmpC inh no det: 4µM*[single pt active]; AmpC inh det: 15%

How did Nc1nc(N)c(Cn2ccnc2)c(=O)[nH]1 do in these assays?
Prx2 Sm inh: >57; Anthrax LT inh: -1%[8 µM]; AmpC inh no det: -2%[5.75 µM]; AmpC inh det: 0%[5.75 µM]

Results for CC[C@]1(O)C[C@H]2CN(CCc3c([nH]c4ccccc34)[C@](C(=O)OC)(c3cc4c(cc3OC)N(C)[C@@H]3[C@](O)(C(=O)OC)[C@H](OC(C)=O)[C@]5(CC)C=CCN6CC[C@]43[C@@H]65)C2)C1 ?
Prx2 Sm inh: >57; Anthrax LT inh: inconclusive; AmpC inh no det: 144%; AmpC inh det: -1%

How did CC1(C)S[C@@H]2[C@H](NC(=O)[C@@H](NC(=O)N3CCNC3=O)c3ccccc3)C(=O)N2[C@H]1C(=O)O do in these assays?
Prx2 Sm inh: >57; Anthrax LT inh: -1%[3.58 µM]; AmpC inh no det: 5µM*; AmpC inh det: 7.9µM*

What do the screens show for `CC1=C(C(=O)NC2CCCCC2C)C2(CCC(C)CC2)OC1=O` (centres undefined)?
Prx2 Sm inh: >57; Anthrax LT inh: -17%; AmpC inh no det: 24%; AmpC inh det: 2%

What do the screens show for `COC(=O)N1CCC2(CCCN(Cc3ccc(C#N)cc3)C2)CC1`?
Prx2 Sm inh: >57; Anthrax LT inh: 7%; AmpC inh no det: 12%; AmpC inh det: -2%

How did CCN(CC)CCCNC(=O)c1cc2c(=O)n(C)c3ccccc3c2n1C do in these assays?
Anthrax LT inh: 10µM*; AmpC inh no det: inconclusive; AmpC inh det: 9%

What do the screens show for `Cc1csc2nc(CSc3nc4ccccc4o3)c(Br)n12`?
Prx2 Sm inh: >57; Anthrax LT inh: 13µM*; AmpC inh no det: 18%; AmpC inh det: -4%

What do the screens show for `C=C1CC[C@@H]2[C@](C)(CC[C@@H](O)[C@]2(C)CO)[C@@H]1C/C=C1/C(=O)OC[C@H]1O`?
Prx2 Sm inh: >57; Anthrax LT inh: inconclusive; AmpC inh no det: 3%; AmpC inh det: 12%

Results for O=C1c2ccccc2C(Nc2cccnc2)N1Cc1ccc2c(c1)OCO2 (centres undefined) ?
Prx2 Sm inh: >57; Anthrax LT inh: 0%; AmpC inh no det: 3.2µM*[single pt active]; AmpC inh det: 13%

Results for CCCCN(CC)S(=O)(=O)c1ccc(C(=O)Nc2nnc(-c3ccccc3Cl)o2)cc1 ?
Prx2 Sm inh: >57; Anthrax LT inh: 11%; AmpC inh no det: 6.3µM*; AmpC inh det: -1%

How did O=C(NCCc1ccccc1)C1CCCN(S(=O)(=O)c2cnc[nH]2)C1 (centres undefined) do in these assays?
Prx2 Sm inh: >57; Anthrax LT inh: -3%; AmpC inh no det: 4%; AmpC inh det: 4%

How did CCCNC(=O)c1cc(-c2ccc(O)cc2)on1 do in these assays?
Prx2 Sm inh: >57; Anthrax LT inh: 0%; AmpC inh no det: -16%; AmpC inh det: 4%

What do the screens show for `COc1cccc(NC2SC(=O)N(c3ccccc3)C2=O)c1` (centres undefined)?
Prx2 Sm inh: >57; Anthrax LT inh: -18%; AmpC inh no det: 4µM*[single pt active]; AmpC inh det: 8%

Results for CCCN1C(=O)c2cc(C(=O)NC3CCCCCC3)ccc2C1O (centres undefined) ?
Prx2 Sm inh: >57; Anthrax LT inh: -4%; AmpC inh no det: 4µM*[single pt active]; AmpC inh det: 15%

What do the screens show for `Cc1onc(-c2ccccc2)c1C(=O)Nc1ccc2c(c1)OCO2`?
Anthrax LT inh: -13%; AmpC inh no det: -6%; AmpC inh det: 4%

What do the screens show for `NCc1ccccc1CC(=O)N[C@@H]1C(=O)N2C(C(=O)O)=C(CSc3nnnn3CC(=O)O)CS[C@@H]12`?
Prx2 Sm inh: >57; Anthrax LT inh: 1%[3.58 µM]; AmpC inh no det: -15%[12.8 µM]; AmpC inh det: -4%[12.8 µM]

Results for CCNc1ncc2nc(-c3ccc(F)cc3)c(=O)n(-c3ccc(OC)cc3)c2n1 ?
Prx2 Sm inh: >57; Anthrax LT inh: 7%; AmpC inh no det: 4%; AmpC inh det: -2%

How did CCOc1ccc(C2CC(c3cccc(OC)c3)Nc3nc(N)nn32)cc1 (centres undefined) do in these assays?
Prx2 Sm inh: >57; Anthrax LT inh: -5%; AmpC inh no det: 80%; AmpC inh det: 10%

Results for COc1cccc(C2=NOC(C(=O)N3CCN(C(=O)c4ccco4)CC3)C2)c1 (centres undefined) ?
Prx2 Sm inh: >57; Anthrax LT inh: 4%; AmpC inh no det: 2.5µM*[single pt active]; AmpC inh det: 19%

Results for Cc1ccccc1OCc1nc(-c2ccc(NC(=O)c3ccc4c(c3)OCO4)cc2)no1 ?
Prx2 Sm inh: >57; Anthrax LT inh: -8%; AmpC inh no det: 13µM*; AmpC inh det: -2%

What do the screens show for `O=C(NCc1ccc2c(c1)OCO2)C1CCC(CNc2c(N3CCCCC3)c(=O)c2=O)CC1` (centres undefined)?
Prx2 Sm inh: >57; Anthrax LT inh: inconclusive; AmpC inh no det: 4µM*[single pt active]; AmpC inh det: 11%

What do the screens show for `CN[C@H]1[C@H]2[C@H]3CCN2C[C@@H]1O3`?
Prx2 Sm inh: >57; Anthrax LT inh: inconclusive; AmpC inh no det: 6%; AmpC inh det: 1%

How did CC1CCN(S(=O)(=O)N2CCC(C(=O)N3CCC(N(C)CC4CCCO4)CC3)CC2)CC1 (centres undefined) do in these assays?
Prx2 Sm inh: >57; Anthrax LT inh: 4%; AmpC inh no det: 4µM*[single pt active]; AmpC inh det: 16%

How did Cc1nn(-c2nc3ccccc3s2)c(N)c1-c1ccccc1 do in these assays?
Prx2 Sm inh: >57; Anthrax LT inh: 13µM*; AmpC inh no det: -12%; AmpC inh det: 0%

How did CCN(CC)C(=O)c1ccc(CS(=O)(=O)c2ccc(OC)cc2)o1 do in these assays?
Prx2 Sm inh: >57; Anthrax LT inh: -10%; AmpC inh no det: 4µM*[single pt active]; AmpC inh det: 14%

How did O=C(O)CCc1c2ccc(=O)c(O)c-2oc2c(O)c(O)ccc12 do in these assays?
Prx2 Sm inh: >57; Anthrax LT inh: -26%[8 µM]; AmpC inh no det: 2.5µM*; AmpC inh det: -26%[5.75 µM]

Results for CCNc1ncc2nc(-c3ccc(F)cc3)c(=O)n(C[C@H]3CCCO3)c2n1 ?
Prx2 Sm inh: >57; Anthrax LT inh: inconclusive; AmpC inh no det: -4%; AmpC inh det: 0%

What do the screens show for `O=C1C(SCCO)=C(SCCO)C(=O)c2ccccc21`?
Prx2 Sm inh: >57; Anthrax LT inh: 4µM*; AmpC inh no det: 10%; AmpC inh det: 10%

How did CC[C@@H]1OC(=O)[C@@H](C)[C@H](O[C@@H]2C[C@@](C)(OC)[C@@H](O)[C@H](C)O2)[C@H](C)[C@H](O[C@@H]2O[C@@H](C)C[C@@H](N(C)C)[C@H]2O)[C@@](C)(O)C[C@H](C)C(=O)[C@@H](C)[C@H](O)[C@@]1(C)O do in these assays?
Prx2 Sm inh: >57; Anthrax LT inh: inconclusive; AmpC inh no det: 15%; AmpC inh det: -1%

What do the screens show for `CCOC(=O)CC1=NS(=O)(=O)c2ccccc2N1`?
Prx2 Sm inh: >57; Anthrax LT inh: -4%; AmpC inh no det: 0%; AmpC inh det: 14%

What do the screens show for `CO[C@]1(NC(=O)C2SC(=C(C(N)=O)C(=O)O)S2)C(=O)N2C(C(=O)O)=C(CSc3nnnn3C)CS[C@H]21` (some centres undefined)?
Prx2 Sm inh: >57; Anthrax LT inh: 0.5µM*; AmpC inh no det: inconclusive; AmpC inh det: 2µM*
